Active and inactive are the calls of the source. Entries that show only a call come without a potency. Calls come from the whole dose curve; as a rule, active = well fitted curve in the direction sought with a large enough effect; inactive = no such curve, though single readings can be large or run the other way.
Assay: qHTS to identify inhibitors of the type 1 interferon - major histocompatibility complex class I in skeletal muscle: tertiary screen by RT-qPCR, retest select compounds
From the text: Assay Submitter (PI): Travis B. Kinder Ph.D. & James Inglese Ph.D. Assay Development and Screening Technology Laboratory (ADST) National Center for Advancing Translational Sciences (NCATS), Rockville, MD National Institute of Health (NIH), Bethesda, Maryland Idiopathic inflammatory myopathies, collectively referred to as myositis, are a group of rare autoimmune diseases characterized by skeletal muscle inflammation, weakness, and usually accompanied by systemic pathologies of the skin, lungs, or vasculature. Current immunosuppressive therapies and glucocorticoids are often not curative and are accompanied by harsh side effects, especially in children with juvenile myositis. We initiated a drug repurposing and development program to identify more targeted, less toxic therapeutics to treat myositis. Although its cause is not known, muscle from a subset of patients have an abundance of the inflammatory type 1 interferon (IFN) and a down-stream product major histocompatibility complex class I (MHC class I), which are both thought to contribute to damage and weakness. We conducted quantitative high throughput screening (qHTS) on 6,576 compounds (4,679 unique) through a series of cell-based assays to identify those that inhibit the IFN-stimulated expression of MHC class I in muscle precursor cells (myoblasts). The compound identification and evaluation strategy utilized a primary screen with reporter-tagged MHC class I in genome-engineered myoblasts, ATP content counter screen for viability, HLA-ABC immunofluorescence secondary screen, and HLA-B RT-qPCR tertiary screen. To determine if active compounds identified by qHTS in HLA-B HiBit reporter cells, and confirmed by HLA-ABC immunofluorescence, can inhibit the transcription of HLA-B mRNA, compounds were assayed by RT-qPCR. […] Briefly, five compounds identified from primary, counter, and secondary screening as inhibitory with minimal cytotoxicity were dispensed into 384-well plates using acoustic dispensing in a 6-point, 1:7 titration with a high final concentration of 10 uM. Normal immortalized human myoblasts C25cl48 were added to the plate with 4.0 ng/ml human IFN-beta for 24 hours, and cells were harvested and assayed by the Cells-to-Ct kit with TaqMan assays (Thermo Fisher).
PROTOCOL TABLE (as described by Inglese et al., 2007) SEQUENCE No. (e.g., 1, 2, 3, etc.); PARAMETER (e.g., Cells, Incubation, Reagent, etc.); VALUE; DESCRIPTION 0; Compounds; 150 nl; Follow-up compounds dispensed at 150 nl/well with Labcyte Echo 655 acoustic dispenser into one Corning white/clear bottom, high base TC 384-well plates (3765) 1a; Cells; 30 uL; Using a p200 manual pipette, seed 780 cells/well into 1 plate in 30 ul/well of iHSKM growth medium without dexamethasone into columns wells A1-A6. […]

Structure (SMILES)	Potency
Cc1ncsc1-c1ccc([C@H](C)NC(=O)[C@@H]2C[C@@H](O)CN2C(=O)[C@@H](NC(=O)COCCCOCCNC(=O)C[C@@H]2N=C(c3ccc(Cl)cc3)c3c(sc(C)c3C)-n3c(C)nnc32)C(C)(C)C)cc1	164 nM (active)
CS[C@H]1SC[C@@H]2C(=O)N(C)[C@H](C(C)C)C(=O)OC[C@H](NC(=O)c3cnc4ccccc4n3)C(=O)N[C@H](C)C(=O)N(C)[C@H]1C(=O)N(C)[C@H](C(C)C)C(=O)OC[C@H](NC(=O)c1cnc3ccccc3n1)C(=O)N[C@H](C)C(=O)N2C	2.9 nM (active)
C[C@]12C=CC(=O)C=C1CC[C@@H]1[C@@H]2[C@@H](O)C[C@@]2(C)[C@H]1CC[C@]2(O)C(=O)CO	inactive
CC(=O)OCC(=O)[C@@]12OC(C)(C)O[C@@H]1C[C@H]1[C@@H]3C[C@H](F)C4=CC(=O)C=C[C@]4(C)[C@@]3(F)[C@@H](O)C[C@@]12C	inactive

— PubChem BioAssay AID1347413 (National Center for Advancing Translational Sciences (NCATS), 2020)
